From the supplement of paper PMC11732987, “Enantioselective OTUD7B fragment discovery through chemoproteomics screening and high-throughput optimisation” (Communications Chemistry, 2025)

Key:
Assay in all cases: log2 ratio of Biotin-Ahx-Ub-VS probe labelling (fragment/DMSO); higher = less target engagement (more negative = stronger competition), active = hit call of the paper (q ≤ 0.05, log2 ratio ≤ -1)
Conditions in all cases: compound concentration: 200 uM; treatment time: 3 h
USP19 = target: T1, USP19 (UniProt O94966)
T1 sequence (whole entry): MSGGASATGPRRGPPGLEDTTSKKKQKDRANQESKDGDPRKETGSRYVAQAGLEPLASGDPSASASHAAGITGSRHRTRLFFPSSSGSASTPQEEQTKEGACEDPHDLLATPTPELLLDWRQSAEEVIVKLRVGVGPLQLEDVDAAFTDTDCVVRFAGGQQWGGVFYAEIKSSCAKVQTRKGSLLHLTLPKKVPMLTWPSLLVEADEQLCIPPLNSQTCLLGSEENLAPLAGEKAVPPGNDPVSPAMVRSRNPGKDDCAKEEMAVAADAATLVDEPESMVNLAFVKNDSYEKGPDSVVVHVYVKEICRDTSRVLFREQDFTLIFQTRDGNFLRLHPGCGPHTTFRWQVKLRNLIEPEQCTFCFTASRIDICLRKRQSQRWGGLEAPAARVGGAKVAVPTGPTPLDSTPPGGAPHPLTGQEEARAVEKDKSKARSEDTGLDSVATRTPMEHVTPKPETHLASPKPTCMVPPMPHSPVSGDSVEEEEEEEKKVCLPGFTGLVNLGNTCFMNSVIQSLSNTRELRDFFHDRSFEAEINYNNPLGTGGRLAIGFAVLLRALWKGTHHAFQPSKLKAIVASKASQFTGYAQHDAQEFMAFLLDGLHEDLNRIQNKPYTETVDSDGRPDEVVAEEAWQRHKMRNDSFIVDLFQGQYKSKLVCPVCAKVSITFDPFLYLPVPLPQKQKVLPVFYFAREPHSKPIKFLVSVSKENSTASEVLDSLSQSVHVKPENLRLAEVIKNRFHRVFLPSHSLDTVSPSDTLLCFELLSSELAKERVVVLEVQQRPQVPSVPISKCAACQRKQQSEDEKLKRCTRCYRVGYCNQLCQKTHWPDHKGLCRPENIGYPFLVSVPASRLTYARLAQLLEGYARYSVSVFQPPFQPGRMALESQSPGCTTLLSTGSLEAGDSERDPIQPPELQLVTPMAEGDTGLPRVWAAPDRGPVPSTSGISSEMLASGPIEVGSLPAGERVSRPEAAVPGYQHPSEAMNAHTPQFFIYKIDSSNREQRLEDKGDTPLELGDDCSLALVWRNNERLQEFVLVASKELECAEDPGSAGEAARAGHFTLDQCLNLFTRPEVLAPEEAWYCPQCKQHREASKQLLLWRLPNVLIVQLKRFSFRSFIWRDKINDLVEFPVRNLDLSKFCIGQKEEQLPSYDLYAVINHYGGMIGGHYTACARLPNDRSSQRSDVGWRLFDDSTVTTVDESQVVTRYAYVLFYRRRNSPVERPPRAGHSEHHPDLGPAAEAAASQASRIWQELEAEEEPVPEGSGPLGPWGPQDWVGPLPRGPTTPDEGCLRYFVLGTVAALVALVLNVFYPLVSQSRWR
Procedure, shortened: (§1)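 Fragment (200 µM) or vehicle was incubated for 3 h with triplicate HEK293T lysate samples of 495 µg, which were then treated with Biotin-Ahx-Ub-VS at 0.5 µM final for 1 h. Labelled DUBs were enriched on NeutrAvidin, digested with LysC and trypsin, and analysed by diaPASEF LC-MS/MS. Values are average log2 fragment/vehicle ratios from an unpaired t-test on global-median-normalised Spectronaut label-free quantities, using proteins with ≥2 unique peptides.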

USP22 = target: T2, USP22 (UniProt Q9UPT9)
T2 sequence (whole entry): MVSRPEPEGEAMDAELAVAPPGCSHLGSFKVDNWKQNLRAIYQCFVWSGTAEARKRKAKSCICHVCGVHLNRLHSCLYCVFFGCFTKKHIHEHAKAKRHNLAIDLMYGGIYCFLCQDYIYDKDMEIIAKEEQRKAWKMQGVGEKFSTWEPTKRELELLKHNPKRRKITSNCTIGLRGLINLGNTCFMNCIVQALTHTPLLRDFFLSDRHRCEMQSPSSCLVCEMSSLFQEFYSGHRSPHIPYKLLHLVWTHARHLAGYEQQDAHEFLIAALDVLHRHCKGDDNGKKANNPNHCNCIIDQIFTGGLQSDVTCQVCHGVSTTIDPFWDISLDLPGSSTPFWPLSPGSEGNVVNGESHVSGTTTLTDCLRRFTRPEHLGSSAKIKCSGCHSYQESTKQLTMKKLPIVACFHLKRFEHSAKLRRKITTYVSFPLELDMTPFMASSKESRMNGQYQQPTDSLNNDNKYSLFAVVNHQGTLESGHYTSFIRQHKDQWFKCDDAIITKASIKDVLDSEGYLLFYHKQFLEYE
Procedure, shortened: as §1

USP24 = USP24 (UniProt Q9UPU5)
Procedure, shortened: as §1

USP25 = target: T3, USP25 (UniProt Q9UHP3)
T3 sequence (whole entry): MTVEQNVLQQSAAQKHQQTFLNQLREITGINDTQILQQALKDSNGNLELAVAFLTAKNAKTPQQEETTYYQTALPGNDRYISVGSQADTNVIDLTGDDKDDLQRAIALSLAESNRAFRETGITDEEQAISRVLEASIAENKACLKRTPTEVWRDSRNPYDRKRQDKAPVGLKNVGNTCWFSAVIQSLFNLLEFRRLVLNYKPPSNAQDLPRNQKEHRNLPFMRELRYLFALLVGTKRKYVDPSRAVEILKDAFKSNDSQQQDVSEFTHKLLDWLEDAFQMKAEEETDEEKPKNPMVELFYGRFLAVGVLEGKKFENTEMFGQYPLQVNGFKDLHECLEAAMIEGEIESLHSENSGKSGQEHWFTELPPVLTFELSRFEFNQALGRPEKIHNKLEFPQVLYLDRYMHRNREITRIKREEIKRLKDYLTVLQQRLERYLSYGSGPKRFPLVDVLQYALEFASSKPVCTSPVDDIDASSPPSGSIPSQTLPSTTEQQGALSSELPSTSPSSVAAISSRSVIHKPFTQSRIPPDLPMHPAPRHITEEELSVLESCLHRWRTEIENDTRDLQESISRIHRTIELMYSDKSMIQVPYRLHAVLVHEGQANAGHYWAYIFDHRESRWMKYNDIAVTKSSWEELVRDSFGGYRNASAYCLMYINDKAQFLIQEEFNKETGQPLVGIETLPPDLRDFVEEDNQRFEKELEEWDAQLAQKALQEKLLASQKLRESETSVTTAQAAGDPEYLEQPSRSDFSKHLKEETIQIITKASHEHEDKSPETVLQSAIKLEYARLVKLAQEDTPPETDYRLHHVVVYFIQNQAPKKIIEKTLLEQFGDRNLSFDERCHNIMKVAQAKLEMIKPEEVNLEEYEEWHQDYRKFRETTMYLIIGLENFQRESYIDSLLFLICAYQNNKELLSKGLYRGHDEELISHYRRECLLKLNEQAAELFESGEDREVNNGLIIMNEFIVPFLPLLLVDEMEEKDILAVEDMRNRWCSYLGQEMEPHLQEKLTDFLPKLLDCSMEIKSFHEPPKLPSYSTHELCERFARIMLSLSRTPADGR
Procedure, shortened: as §1

USP28 = target: T4, USP28 (UniProt Q96RU2)
T4 sequence (whole entry): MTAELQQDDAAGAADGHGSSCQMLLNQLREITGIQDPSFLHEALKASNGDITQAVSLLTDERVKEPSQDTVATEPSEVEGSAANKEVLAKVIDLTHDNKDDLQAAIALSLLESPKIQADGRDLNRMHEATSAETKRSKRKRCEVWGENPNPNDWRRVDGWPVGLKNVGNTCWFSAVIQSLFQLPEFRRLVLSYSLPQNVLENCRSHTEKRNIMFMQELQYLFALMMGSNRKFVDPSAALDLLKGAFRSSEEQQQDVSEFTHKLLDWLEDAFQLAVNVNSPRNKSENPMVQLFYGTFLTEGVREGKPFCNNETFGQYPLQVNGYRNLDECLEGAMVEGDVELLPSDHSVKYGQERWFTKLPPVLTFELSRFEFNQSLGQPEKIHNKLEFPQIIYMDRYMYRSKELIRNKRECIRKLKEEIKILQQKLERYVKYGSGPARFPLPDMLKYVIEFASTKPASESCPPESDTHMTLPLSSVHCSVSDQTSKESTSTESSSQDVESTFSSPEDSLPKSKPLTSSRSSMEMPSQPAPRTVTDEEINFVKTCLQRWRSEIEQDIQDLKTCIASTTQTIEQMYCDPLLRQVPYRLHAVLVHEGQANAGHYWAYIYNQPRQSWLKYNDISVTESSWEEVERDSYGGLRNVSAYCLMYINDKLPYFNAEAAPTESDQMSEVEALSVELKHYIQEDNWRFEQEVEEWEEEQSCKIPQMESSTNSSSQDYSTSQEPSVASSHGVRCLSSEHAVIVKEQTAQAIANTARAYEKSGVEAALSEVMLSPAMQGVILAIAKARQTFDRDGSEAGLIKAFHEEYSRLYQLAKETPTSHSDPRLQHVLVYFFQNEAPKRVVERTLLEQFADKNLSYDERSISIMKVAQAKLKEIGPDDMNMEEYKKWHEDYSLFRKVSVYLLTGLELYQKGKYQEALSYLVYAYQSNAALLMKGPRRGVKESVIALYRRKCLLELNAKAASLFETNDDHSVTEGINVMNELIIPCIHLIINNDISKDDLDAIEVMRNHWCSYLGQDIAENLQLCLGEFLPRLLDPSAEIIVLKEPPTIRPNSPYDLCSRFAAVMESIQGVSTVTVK
Procedure, shortened: as §1

Measured: log2 ratio of Biotin-Ahx-Ub-VS probe labelling

USP24, sequence (Q9UPU5 whole entry): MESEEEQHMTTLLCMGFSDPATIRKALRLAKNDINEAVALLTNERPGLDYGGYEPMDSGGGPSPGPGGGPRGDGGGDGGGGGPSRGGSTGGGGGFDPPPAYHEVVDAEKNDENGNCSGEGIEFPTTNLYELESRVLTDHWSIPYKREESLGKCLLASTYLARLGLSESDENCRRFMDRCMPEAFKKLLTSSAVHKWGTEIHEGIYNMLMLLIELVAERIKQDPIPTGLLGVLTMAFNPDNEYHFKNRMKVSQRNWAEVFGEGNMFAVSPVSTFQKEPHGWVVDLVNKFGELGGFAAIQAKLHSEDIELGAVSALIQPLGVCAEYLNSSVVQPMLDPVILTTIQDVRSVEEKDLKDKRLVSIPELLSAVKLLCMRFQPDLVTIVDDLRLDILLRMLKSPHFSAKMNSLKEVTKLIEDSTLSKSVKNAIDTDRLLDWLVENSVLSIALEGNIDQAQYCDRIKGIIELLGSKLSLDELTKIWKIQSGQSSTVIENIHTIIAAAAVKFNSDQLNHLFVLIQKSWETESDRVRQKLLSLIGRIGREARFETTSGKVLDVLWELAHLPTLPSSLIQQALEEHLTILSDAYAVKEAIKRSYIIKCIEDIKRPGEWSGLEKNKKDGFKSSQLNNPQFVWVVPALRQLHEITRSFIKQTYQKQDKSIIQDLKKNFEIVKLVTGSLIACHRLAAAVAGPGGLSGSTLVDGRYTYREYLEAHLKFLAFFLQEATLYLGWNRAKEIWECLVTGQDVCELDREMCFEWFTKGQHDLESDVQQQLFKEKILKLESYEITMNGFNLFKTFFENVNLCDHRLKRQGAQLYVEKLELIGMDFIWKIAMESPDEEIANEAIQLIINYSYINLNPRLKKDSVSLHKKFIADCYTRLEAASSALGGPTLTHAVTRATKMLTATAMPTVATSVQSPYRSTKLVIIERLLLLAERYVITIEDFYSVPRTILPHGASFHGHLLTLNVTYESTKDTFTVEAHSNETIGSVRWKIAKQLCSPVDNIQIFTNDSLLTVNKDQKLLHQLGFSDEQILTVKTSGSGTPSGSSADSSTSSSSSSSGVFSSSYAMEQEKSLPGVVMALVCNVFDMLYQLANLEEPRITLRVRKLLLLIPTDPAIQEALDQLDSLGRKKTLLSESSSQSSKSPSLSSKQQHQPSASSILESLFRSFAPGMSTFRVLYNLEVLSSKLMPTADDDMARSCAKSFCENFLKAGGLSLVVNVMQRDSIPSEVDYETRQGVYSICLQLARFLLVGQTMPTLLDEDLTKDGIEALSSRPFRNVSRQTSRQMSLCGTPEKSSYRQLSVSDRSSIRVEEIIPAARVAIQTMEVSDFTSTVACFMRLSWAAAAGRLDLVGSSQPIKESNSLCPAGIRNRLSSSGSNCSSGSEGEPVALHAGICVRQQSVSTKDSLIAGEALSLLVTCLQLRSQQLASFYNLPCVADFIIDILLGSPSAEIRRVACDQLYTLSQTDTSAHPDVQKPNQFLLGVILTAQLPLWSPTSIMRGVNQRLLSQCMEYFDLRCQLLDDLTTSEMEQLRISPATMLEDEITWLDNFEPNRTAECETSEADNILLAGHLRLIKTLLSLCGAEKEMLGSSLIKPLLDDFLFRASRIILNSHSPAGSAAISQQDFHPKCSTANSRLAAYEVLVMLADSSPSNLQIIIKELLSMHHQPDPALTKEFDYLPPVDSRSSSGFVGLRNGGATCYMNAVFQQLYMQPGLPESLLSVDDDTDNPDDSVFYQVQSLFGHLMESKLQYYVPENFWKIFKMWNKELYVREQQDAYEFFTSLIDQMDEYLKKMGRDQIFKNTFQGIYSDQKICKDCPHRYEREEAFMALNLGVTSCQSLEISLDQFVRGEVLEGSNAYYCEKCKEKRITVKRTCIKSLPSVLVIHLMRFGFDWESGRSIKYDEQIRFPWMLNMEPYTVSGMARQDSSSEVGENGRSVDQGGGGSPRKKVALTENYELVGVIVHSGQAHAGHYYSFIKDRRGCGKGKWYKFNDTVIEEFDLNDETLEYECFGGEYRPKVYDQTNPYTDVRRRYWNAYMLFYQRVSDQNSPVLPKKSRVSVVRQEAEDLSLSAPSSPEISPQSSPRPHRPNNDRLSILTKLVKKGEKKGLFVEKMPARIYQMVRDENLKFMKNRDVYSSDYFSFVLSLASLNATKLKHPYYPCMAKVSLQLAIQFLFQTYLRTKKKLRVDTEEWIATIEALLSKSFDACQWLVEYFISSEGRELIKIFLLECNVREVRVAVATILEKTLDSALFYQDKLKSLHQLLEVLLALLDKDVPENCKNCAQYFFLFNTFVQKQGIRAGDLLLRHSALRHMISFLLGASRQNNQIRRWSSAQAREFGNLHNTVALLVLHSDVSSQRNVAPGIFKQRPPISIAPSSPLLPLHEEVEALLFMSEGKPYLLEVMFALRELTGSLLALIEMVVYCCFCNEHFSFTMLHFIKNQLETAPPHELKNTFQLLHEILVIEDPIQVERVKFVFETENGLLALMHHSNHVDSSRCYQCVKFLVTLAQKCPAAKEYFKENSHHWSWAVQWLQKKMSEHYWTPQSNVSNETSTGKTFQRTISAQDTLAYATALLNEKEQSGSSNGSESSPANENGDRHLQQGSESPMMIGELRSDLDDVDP

Cc1n[nH]c(=O)c2c(NC(=O)CCl)oc(C)c12
inactive: USP19 -0.168 | USP22 -0.281 | USP24 -0.0362 | USP25 0.114 | USP28 -0.11
